Assay outcomes as filed in PubChem BioAssay.
Rows were chosen to be rich in hits. Some 3.7% of all compounds tested hit in one or more screens of this group.
AF4-AF9 inh – inhibitors of AF4 peptide binding to AF9, primary screen, biochemical, AlphaScreen, biotin-AF4 peptide, FLAG-AF9, single point. inhibition, % at 10 µM. AID 651704, 2012. 350,000 compounds, 0.47% hits. Protein AF-9 (Homo sapiens), P42568;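 active means every replicate reaching a set inhibition limit, whatever the replicate mean, cut at about 25% in these data; inconclusive means mean inhibition reaches that limit but some replicates miss it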;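 further: 0% = plate neutral control median and 100% = total signal loss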
Target sequence (P42568 whole entry, looked up): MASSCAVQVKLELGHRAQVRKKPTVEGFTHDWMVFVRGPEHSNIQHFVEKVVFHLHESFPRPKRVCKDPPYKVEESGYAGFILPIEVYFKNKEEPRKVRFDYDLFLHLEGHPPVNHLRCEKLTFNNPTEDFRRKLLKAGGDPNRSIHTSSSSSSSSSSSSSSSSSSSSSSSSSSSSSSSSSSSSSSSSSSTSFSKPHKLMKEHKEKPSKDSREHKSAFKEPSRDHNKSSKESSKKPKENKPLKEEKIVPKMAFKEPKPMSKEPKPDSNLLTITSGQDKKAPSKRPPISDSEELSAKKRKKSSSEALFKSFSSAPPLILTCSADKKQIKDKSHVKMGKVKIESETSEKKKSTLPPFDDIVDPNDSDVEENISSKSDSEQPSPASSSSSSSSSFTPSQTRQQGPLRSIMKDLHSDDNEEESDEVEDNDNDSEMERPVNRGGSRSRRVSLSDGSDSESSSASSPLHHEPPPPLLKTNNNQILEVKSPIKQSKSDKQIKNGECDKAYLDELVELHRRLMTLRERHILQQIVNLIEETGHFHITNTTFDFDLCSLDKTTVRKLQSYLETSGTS
esBAF inh – Bmi1 luciferase reporter increase in mESCs, primary screen, esBAF inhibitor project, mouse ES cells, Bmi1 luciferase knock-in, single point | reporter increase, % at 12.5 µM | AID 602393, 2012 | 24 h; 100% = twice the neutral-well signal | 350,000 compounds, 2% hits; in the data active means activation above about 40%; inconclusive means no clear call, values can overlap the other calls;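 further: 0% = median of the plate's neutral control wells and 100% = double that signal; a rise in the Bmi1 reporter signal indicates esBAF inhibition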
Wnt act – Wnt/beta-catenin pathway activators, primary screen, cell-based, plate reader, single point | activation, % at 9.35 µM | 300,000 compounds, 1.2% hits | Wnt/beta-catenin reporter cell assay, activator; in the data active means activation above about 30%, passing the limit was not always enough; inconclusive means no clear call, values can overlap the other calls;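 further: 0% = neutral control wells and 100% = positive control wells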
MITF TRPM1 HTS – activators of MITF-driven TRPM1 promoter reporter, primary screen, cell-based, SK-MEL-5, luciferase, single point; SK-MEL-5 TRPM1-promoter luciferase, 24 h; % of positive control, neutral wells = 0; activation, % at 12.5 µM; 300,000 compounds, 0.75% hits; AID 588334, 2011;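 active means mean activation of at least 80% with every replicate also reaching 80%; inconclusive means mean reaches 80% but some replicate falls short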;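 further: 0% = neutral control wells and 100% = parthenolide positive control wells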
Ecoli rRNA inh – reduced GFP signal of wild-type E. coli, primary screen, bacterial rRNA inhibitor project, GFP/RFP fluorescence, OD600, single point. E. coli WT GFP vs humanized-ribosome RFP mutants, 24 h; hits give low values; DMSO median 0, no signal -100. GFP signal change (wild-type ribosome), % (test concentration not listed). 350,000 compounds, 1.6% hits;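 active means significant combined selectivity score with lowered wild-type GFP, culture density cut under 30%, mutant RFP and density less affected; inactive means any of these conditions unmet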
AID977621 – growth inhibition of wild-type GFP E. coli, dose response, H69 mutant RFP, cherry-pick; E. coli wild-type GFP strain growth, fluorescence, 24 h; activity change, negative = inhibition at 50 µM; shares compounds with Ecoli rRNA inh; 1,900 tested, under 10 active;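 active means Wild-type ribosome reporter drop at least double the humanized mutant ribosome reporter drop, growth loss under a set limit; inconclusive means no clear call, values can overlap the other calls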;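 further: wild-type GFP and H69 mutant RFP strains grown together 50/50 in each well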
AID977628 – E. coli growth inhibition, wild-type GFP versus h24 humanized RFP strain, dose response, h24 mutant RFP vs wild-type GFP, cherry-pick; shares compounds with Ecoli rRNA inh; activity change, negative = inhibition at 50 µM; 1,900 tested, under 10 active; AID 977628, 2014; E. coli WT GFP strain growth, fluorescence, 24 h;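 active means compound lowering the normal-ribosome reporter at least twice as much as the humanized-ribosome reporter, growth loss under a set limit; inconclusive means no clear call, values can overlap the other calls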;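 further: wild-type GFP and h24 humanized RFP strains co-cultured 1 to 1 per well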
* hit, by the source's call; ? = inconclusive; / = not tested or not shown; ! = not active in a repeat.

SMILES | AF4-AF9 inh | esBAF inh | Wnt act | MITF TRPM1 HTS | Ecoli rRNA inh | AID977621 | AID977628
CCCC#Cc1cnc2c(c1)C(=O)N([C@H](C)CO)C[C@@H](C)[C@@H](CN(C)C(=O)Cc1ccccc1)O2 | -2.5 | -1.9 | / | / | 5.5 | / | /
COc1ccccc1NC(=O)CSc1nnc(C)n1Cc1ccccc1 | -6.4 | 9.7 | -0.2 | -3.9 | -1.1 | / | /
COC(=O)c1ccc(NC(=O)Nc2ccc3c(c2)nc(C)n3C)cc1 | -2.8 | 6.3 | 10.8 | 38.7 | 17.5 | / | /
CCN(CC)CCSC(=O)C(c1ccccc1)c1ccccc1 | 1.3 | -1.1 | 0.1 | / | / | / | /
O=C(CCC1CCCCC1)Nc1ccccc1-c1ccccc1 | / | -2.4 | -5.3 | -4.8 | -30.1 | / | /
Cc1ccccc1S(=O)(=O)c1cc2ccccc2nc1N | -4.6 | 4.2 | -0.7 | -12.9 | -30.1* | 1.04 | /
Cc1cccc(C(=O)Nc2ccc3c(c2)nc(C)n3C)c1 | -0.3 | -55.8 | 29.5 | -1.2 | 2.5 | / | /
COc1ccc(OC)c(NC(=O)COc2ccc(S(=O)(=O)NC(C)C)cc2)c1 | / | -2.2 | / | 1.4 | -22.6* | -11.3 | -11.6
CC1CCc2nc(NC(=O)C3CC3)sc2C1 (stereo not given) | / | / | / | 40.6 | / | / | /
CCc1ccc2nc(SCC(=O)Nc3ccccc3N3CCOCC3)c(C#N)cc2c1 | 5.5 | -26.8 | -10.5 | -25.7 | -29.6* | -11 | -3.97
O=C(CC1SC(=O)N(Cc2ccccc2Cl)C1=O)Nc1nccs1 (stereo not given) | -2.8 | / | 2.9 | 5.2 | -21.7* | -5.78 | -9.6
Cc1ccc(C(=O)C2Oc3ccccc3C3CC(c4ccc(C)cc4)=NN23)cc1 (stereo not given) | 6.9 | / | -0.7 | -12.8 | -17.1* | 3.98 | 0.038
CC(=O)c1cccc(N=Nc2c(C)[nH]c3ccccc23)c1 | / | / | 12.5 | 13.1 | / | / | /
Clc1ccc(-c2c[nH]c3ccccc23)nn1 | 0.1 | 26.9 | -12.2 | 0.7 | 7.4 | / | /
O=C(NC1CCCC(C(F)(F)F)C1)c1ccc([N+](=O)[O-])o1 (stereo not given) | -2.3 | 18.7 | 0.2 | -65.3 | -23.7* | / | ?
CC(C)OC(=O)CC(=O)CSc1nc2c(cc1C#N)CCCCC2 | / | / | / | 42.5 | / | / | /
C[C@@H]1CCCCO[C@@H](CN(C)C(=O)CCCN(C)C)[C@H](C)CN([C@H](C)CO)C(=O)c2cc(NC(=O)Nc3cccc4ccccc34)ccc2O1 | -2.4 | -0.1 | / | / | 0.4 | -5.5 | ?
C=C(C)C(C)(C#CCN1CCCC1)OC(C)=O (stereo not given) | / | -0.9 | / | -8.6 | / | / | /
C[C@H](CO)N1C[C@H](C)[C@H](CN(C)C(=O)Nc2ccc3c(c2)OCO3)Oc2c(NC(=O)Nc3ccccc3)cccc2C1=O | 9.7 | 21.0 | / | / | -22.0* | -10.7 | ?
Cc1cccc(OCCC(=O)Nc2ccc(F)c(F)c2)c1 | -0.9 | 4.6 | -1.2 | 8.6 | -41.3* | 4.58 | /
CCOC(=O)CN1C(=O)C(CC)Oc2ccc(Cl)cc21 (stereo not given) | -7.1 | -2.5 | -2.6 | 8.5 | -30.2* | -14 | -15.7
O=C(O)c1ccc(Cl)c(S(=O)(=O)Nc2ccccc2Cc2ccccc2)c1 | 0.1 | -5.0 | -0.6 | -2.5 | -19.3* | / | ?
O=C(NCCC1=CCCCC1)c1ccc(Cl)c(S(=O)(=O)Nc2ccccc2)c1 | -50.3 | -4.4 | -2.4 | -15.3 | -20.5* | -12.8 | /
COC(=O)c1nc(-c2ccc(C)cc2)[nH]c1C(C)(C)C | 0.5 | -7.0 | -1.3 | / | -20.7* | -13.5 | -14.2
CCCN1C(=O)C(O)(c2c(C)[nH]c3ccccc23)c2ccccc21 (stereo not given) | 1.4 | 11.3 | 1.1 | / | -18.3* | -4.71 | -5.56
SMILES | AF4-AF9 inh | esBAF inh | Wnt act | MITF TRPM1 HTS | Ecoli rRNA inh | AID977621 | AID977628
Cc1ccc(-c2ccc3c(c2)O[C@@H](CN(C)Cc2cccc(C(=O)O)c2)[C@H](C)CN([C@@H](C)CO)S3(=O)=O)cc1 | 0.3 | 2.8 | / | / | -18.2* | / | ?
OC(c1ccccc1)C1CN(Cc2ccccc2)CCC1(O)c1ccccc1 (stereo not given) | 7.5 | -8.2 | -1.5 | -3.2 | 1.7 | / | /
CCn1c(CNC(=O)c2ccccc2F)cc2cc(C)ccc21 | -0.9 | 34.4 | 14.4 | / | -20.4* | ? | /
O=C(NCc1cccs1)c1ccc2sc([C@H]3C[C@H](O)[C@@H](CO)O3)nc2c1 | -4.1 | 18.9 | -0.1 | / | 8.6 | / | /
C=CCn1c(-c2ccc(Cl)cc2)c[nH]c1=S | / | 21.7 | 10.4 | 0.4 | / | / | /
Cc1noc(C)c1NC(=O)Nc1ccc2c(c1)C(=O)N([C@@H](C)CO)C[C@@H](C)[C@H](CN(C)C(=O)Nc1ccc3c(c1)OCO3)OCCCC[C@H](C)O2 | 0.0 | 3.4 | / | / | -1.8 | 1.31 | ?
O=C(c1ccccc1)C1CN(Cc2ccccc2)CCC1(O)c1ccccc1 (stereo not given) | 9.3 | 6.1 | -0.5 | -1.3 | -17.5* | -0.751 | /
COc1cccc(S(=O)(=O)N2CCCCN3[C@H](CO)[C@@H](c4ccc(C#CC(C)C)cc4)[C@@H]3C2)c1 | -1.4 | / | / | / | 6.8 | ? | /
Cc1cccc2cc3ccccc3nc12 | -1.3 | / | 10.5 | / | 20.1 | / | /
Cc1ccc(NS(=O)(=O)c2cc(C(=O)N3CCc4ccccc4C3)ccc2Cl)cc1 | -5.0 | -3.3 | -0.9 | -0.1 | -29.2* | -21.1 | /
C[C@@H]1CCCCO[C@@H](CN(C)C(=O)CCCN(C)C)[C@H](C)CN([C@@H](C)CO)C(=O)c2cc(NC(=O)Nc3cccc4ccccc34)ccc2O1 | 12.7 | 1.2 | / | / | -0.3 | / | ?
O=C1c2cccc3cccc(c23)C(=O)N1Cc1ccccc1 | -0.7 | / | -4.1 | -4.7 | -47.2 | / | /
O=C(O)c1cc(-c2ccc(-c3ccc(F)cc3)o2)nc2ccccc12 | -6.5 | 20.0 | -3.2 | 39.6 | -38.0* | -12.7 | /
CC(=O)Nc1ccc(NC(=O)COc2ccc(Cl)cc2Cl)cc1 | -1.4 | 22.0 | 0.9 | / | -5.5 | / | /
N#CC1CN(Cc2ccccc2)CN(Cc2ccccc2)C1 | / | / | 1.4 | -3.2 | -26.9* | / | ?
COc1ccc(CN(C)C[C@H]2Oc3c(NC(=O)c4ccncc4)cccc3C(=O)N([C@@H](C)CO)C[C@@H]2C)cc1 | 7.6 | 1.9 | / | / | -4.4 | / | /
CC(C)OCCCNc1nc2c([nH]1)c(=O)n(C)c(=O)n2C | / | -4.2 | / | 2.2 | / | / | /
CC(=O)N[C@@H](CC(=O)N[C@H](CCC(=O)O)C(=O)O)C(=O)O | 3.2 | -0.6 | 13.8 | 1.6 | / | / | /
CCOC(=O)c1ccc(NC(=O)C2C3CCC(C3)C2C(=O)O)cc1 (stereo not given) | / | 15.5 | 0.0 | 30.1 | / | / | /
